Experimental data published in PubChem BioAssay (NCI).
This is part of a sample that, as a whole, favours compounds with a hit. Of some 83,000 tested, about 20% had one in any assay.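 Interpretation: 100, growth as untreated; towards 0, rising growth inhibition; 0, no net growth; 0 to -100, cell death. Compounds scoring below 10 were considered active.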 Unmarked numbers belong to inactive results. The source made the active and inactive calls.

Test system: HT29 colon
Assay: NCI-60 one-dose screen, 48 h (100 = growth as untreated, 0 = no growth, -100 = all killed)
Details: 10 µM unless noted
Description: Growth inhibition of the HT29 human tumor cell line is measured as a screen for anti-cancer activity. Cells are grown in 96 well plates and exposed to the test compound for 48 hours. Compounds are tested at a single concentration, which is 10^-5 M for most compounds. The reported endpoint is percent growth (GI% or GIPRCNT), where numbers from 0 - 100% represent growth inhibition, and numbers from -100% - 0 represent cell death. For example, a value of 40 represents 60% growth inhibition. A value of 0 means no net growth occurred over the course of the experiment. A value of -40 indicates 40% of cells at the beginning of the experiment died by the end of the experiment. A value of -100 means all cells are dead at the end of the experiment.
NCI-60 Human Tumor Cell Lines Screen was performed using the standard one-dose NCI protocol, which is described in more detail at https://dtp.cancer.gov/discovery_development/nci-60/default.htm.
Compounds with GIPRCNT values below 10 were considered active. Activity score was based on GIPRCNT using the following formula: […]
Score is 0 for GIPRCNT values of 100 or above, 50 for GIPRCNT values of 0, and 100 for GIPRCNT values of -100.

Which growth does the source give for `COC(=O)c1c2c(c(C)[n+]([O-])c1C)C(=O)C(NCc1ccc(OC)cc1)=CC2=O` here?
The growth was 9.48% (active).

How did the growth turn out when `O=C(CSc1nnc(-c2cc(-c3ccccc3)nc3ccccc23)n1-c1ccccc1)Nc1ccc(C(=O)/C=C/c2ccc(Cl)cc2)cc1` was run?
Its growth is 76.2%.

`Cc1ccc2c(=O)cc(C(=O)Nc3sc4c(c3C(=O)NCc3cccnc3)CCCC4)oc2c1C` was tested. Which growth did it give?
Its growth is 109%.

For `O=C1/C(=C\c2cccc3nccnc23)SC(=S)N1CCc1ccc(O)cc1`, which growth is on record?
The growth was 116%.

With `COc1ccc(Nc2ncccc2/C=C/C(=O)c2cc(OC)c(OC)c(OC)c2)cc1` as the compound, how does the growth read?
Its growth is -66.8% (active).

How did the growth turn out when `O=C(CSc1nc(-c2ccccc2)cc(=O)[nH]1)Nc1nc(-c2ccccc2)cs1` was run?
The growth was 99.1%.

Which growth does the source give for `CN(C)S(=O)(=O)Oc1ccc(-c2sc3cc(OS(=O)(=O)N(C)C)ccc3c2C(=O)c2ccc(OCCN3CCCCC3)cc2)cc1` here?
Its growth is 8.75% (active).

Which growth does the source give for `Cc1cn(-c2cc(NC(=O)c3cncc(C#Cc4c(N)ncc5ccc(F)cc45)c3)cc(C(F)(F)F)c2)cn1` here?
The growth was 8.94% (active).

For `C=C(C)[C@@H]1CC[C@]2(C(N)=O)CC[C@]3(C)[C@H](CC[C@@H]4[C@@]5(C)CC[C@H](OCCC#N)C(C)(C)[C@@H]5CC[C@]43C)[C@@H]12`, which growth is on record?
Its growth is 84.7%.

With `COc1ccc(Cn2cc3c(c2-c2ccccc2)CCc2cnoc2-3)cc1` as the compound, how does the growth read?
The growth was 11.7%.

How did the growth turn out when `C=C1C(=O)O[C@H]2[C@H]1CC/C(COC(=O)/C=C\C(=O)NCc1ccc(Cn3c(=O)sn(CCCl)c3=O)cc1)=C\CC[C@@]1(C)O[C@@H]21` was run?
The growth was 86.6%.

`COc1ccc(C2=NN(C(C)=O)C(c3cn(-c4ccccc4)nc3-c3ccc(Cl)cc3)C2)cc1` (stereo not given) was tested. Which growth did it give?
The growth was -6.18% (active).

How did the growth turn out when `C=CN(C(=O)N1CCN(c2cc3c(cc2F)c(=O)c(C(=O)O)cn3C2CC2)CC1)c1nc(-c2ccc(OC)cc2)cs1` was run?
The growth was 15.4%.

For `Cc1ccc(C=C2C(=O)NC(=O)NC2=O)cc1`, which growth is on record?
The growth was 103%.

`Cc1ccc(-c2nc(SCc3nc4cc(Cl)c(Cl)cc4[nH]3)[nH]c(=O)c2C#N)cc1` was tested. Which growth did it give?
The growth was 95.7%.

How did the growth turn out when `CCCCNC(=O)Oc1ccc(/C(=C(/C)Cc2ccc(OC)cc2)c2ccc(OCCN3CCCCCC3)cc2)cc1` was run?
Its growth is 3.69% (active).

For `CO[C@H](C(=O)[C@@H](O)[C@@H](C)O)[C@@H]1Cc2cc3cc(O[C@H]4C[C@@H](O[C@H]5C[C@@H](O)[C@H](O)C(C)O5)[C@H](O)C(C)(O)O4)cc(O)c3c(O)c2C(=O)[C@H]1O[C@H]1C[C@@H](O[C@H]2C[C@@H](O[C@H]3C[C@@H](OC)[C@H](O)C(C)O3)[C@@H](O)C(C)O2)[C@H](O)C(C)O1` (stereo not given in full), which growth is on record?
Its growth is 11.3%.

For `[2H]C([2H])([2H])Oc1ccc(F)cc1/C=C/C(=O)/C=C(/C=C/c1cc(F)ccc1OC([2H])([2H])[2H])OB(F)F`, which growth is on record?
Its growth is 80.2%.

How did the growth turn out when `O=C(CN1CCCCCC1)Nc1nc2ccc(NCc3ccc(Cl)cc3)cc2s1` was run?
The growth was 95.7%.

For `Fc1ccc2[nH]cc(-c3nc(-c4c[nH]c5ccncc45)cs3)c2c1`, which growth is on record?
The growth was -62.9% (active).

For `O=C(Cc1cccc(OC(F)(F)F)c1)Nc1ccc(CCCCc2nnc(NC(=O)Cc3ccccn3)s2)nn1`, which growth is on record?
The growth was 76.6%.

Which growth does the source give for `COc1ccccc1N(C(C)=O)C1=C(Cl)C(=O)c2ccccc2C1=O` here?
The growth was 6.98% (active).

Which growth does the source give for `CCOC(=O)C(=Cc1ccc(-c2ccccc2)cc1)C(=O)OCC` here?
Its growth is 4.16% (active).

How did the growth turn out when `O=C(/C=C/c1ccc(Oc2ccc(Br)cc2)cc1)c1ccc(Br)cc1` was run?
Its growth is 100%.

How did the growth turn out when `CN(C)CCCC1(c2ccc(F)cc2)OCc2cc(-c3cc4ccccc4s3)ccc21` (stereo not given) was run?
The growth was -67.1% (active).

`O=C1/C(=C2\SC(=S)N(C3CC3)C2=O)SC(=S)N1C1CC1` was tested. Which growth did it give?
The growth was 107%.

How did the growth turn out when `FC(F)(F)Oc1cccc(-c2cnc3ccc(-c4ccncc4)nn23)c1` was run?
The growth was 14.7%.

Which growth does the source give for `CNC(=O)c1ccccc1Nc1nc(Nc2cc(OC)c(OC)c(OC)c2)ncc1Br` here?
The growth was -0.259% (active).

For `COc1ccc(C(=O)Cn2c(C(=O)c3ccc(Cl)cc3)nc3ccccc32)cc1`, which growth is on record?
Its growth is 51.2%.

With `O=C(/C=C/C12c3ccccc3C(c3ccccc31)C1C(=O)NC(=O)C12)c1ccc(Br)cc1` (stereo not given) as the compound, how does the growth read?
The growth was 20.1%.

Which growth does the source give for `Cc1nn(-c2ccccc2)c(N)c1N=C1NC(=O)/C(=C/c2ccc(Br)cc2)S1` here?
Its growth is 106%.

Which growth does the source give for `COc1ccc(-c2n[nH]c(=O)c3nc(NC(=S)Nc4ccc(Oc5ccccc5)cc4)sc23)cc1` here?
The growth was 87.6%.

How did the growth turn out when `O=S(=O)(Nc1cc(Sc2cccc3cccnc23)c(O)c2ccccc12)c1ccccc1` was run?
The growth was -35.8% (active).

`Cc1ccc(S(=O)(=O)N2CCC(=O)c3ccccc32)cc1` was tested. Which growth did it give?
The growth was 68.4%.

With `CCCCCCCC/C=C\CCCCCCCCOc1ccc(CC(=O)NCC[N+]2(C)CCOCC2)cc1` as the compound, how does the growth read?
Its growth is 36.9%.

Which growth does the source give for `Cc1cc(Nc2ccc(C(=O)N3CCCC3)cc2)nc(NCCCNc2ccnc3cc(Cl)ccc23)n1` here?
The growth was 68.9%.

With `C#CCO[C@H]1CC(CC#C)(CC#C)C(=O)[C@@H]2[C@H]1[C@H]1C[C@@H]3[C@@]4(C)CCC[C@@](C)(C(=O)OC)[C@@H]4CC[C@@]23C=C1C(C)C` as the compound, how does the growth read?
The growth was 55.7%.

Which growth does the source give for `O=C1/C(=C/c2ccc(F)cc2)CN(C(=O)C(Cl)Cl)C/C1=C\c1ccc(F)cc1` here?
The growth was -24.7% (active).

With `COc1ccc(/C(C)=C(/c2ccc(OCCCN(C)C)cc2)c2ccc(OC(=O)c3ccccc3)cc2)cc1` as the compound, how does the growth read?
The growth was 9.02% (active).

How did the growth turn out when `CN(C)c1ccc(/C=C(\C#N)c2cc3ccccc3[nH]2)cc1` was run?
The growth was 5.51% (active).
